According to PubChem BioAssay (NCI):
This is part of a sample that, as a whole, favours compounds with a hit. Of some 83,000 tested, about 20% had one in any assay.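 Assay: single dose, 48 h. Readout: percent growth (0 = no net growth; negative = cell death). Active: <10.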 Unmarked numbers belong to inactive results. Activity calls are given as the source filed them.

Test system: MDA-MB-468 breast
Experiment: NCI-60 one-dose screen, 48 h (100 = growth as untreated, 0 = no growth, -100 = all killed)
Conditions: 10 µM unless noted

Row | SMILES | growth
1 | COc1ccc2cc3[n+](cc2c1OC)CCc1cc2c(cc1-3)OCO2 | 1.68% (active)
2 | CC(=O)c1ccc(Nc2nc(SCC(C)C)nc(-c3ccc(F)cc3)c2C#N)cc1 | 118%
3 | CO[C@H]1CC[C@@]2(C)C(=CC[C@H]3[C@@H]4C[C@H](O)C[C@@]4(C)CC[C@@H]32)C1 | -12.8% (active)
4 | S=c1nc2oc(-c3ccccc3)c(-c3ccccc3)c2c(/N=C\c2ccco2)[nH]1 | 91.6%
5 | O=c1cc(-c2ccc(Cl)cc2)[nH]c2ccccc12 | 85.6%
6 | CCN(CC)CCCC(Cc1ccccc1)Nc1c2ccc(Cl)cc2nc2ccc(OC)cc12 (stereo not given) | -72.3% (active)
7 | Cc1cccc(C[C@H](NC(=O)Nc2ccc(Cl)cc2F)C(=O)N[C@@H]2C(=O)N3C[C@H](O)C[C@H]3C(=O)N3CCN(C)C[C@H]3C(=O)N[C@@H](C)C(=O)N3C[C@H](C)C[C@H]3C(=O)O[C@H]2C)c1 | 15.7%
8 | Cc1ccccc1-n1nnc(C(=O)Nc2ccc(-c3ccccc3)cn2)c1C | 4.89% [50 µM] (active)
9 | COc1ccc2nc3cc(Cl)ccc3c(N3CCN(c4nccc(Nc5ccccc5)n4)CC3)c2c1 | 37.9%
10 | Cc1ccccc1NC(=O)Cn1cc(CN2CCN(c3ccnc4cc(Cl)ccc34)CC2)nn1 | 93%
11 | CCCCCCCCCCCCCCCCCCNC(=O)[C@H]1CSC(c2ccc(OC)cc2O)N1 (stereo not given in full) | 115%
12 | COC(=O)[C@H](Cc1cn(C)cn1)NC(=O)[C@H](Cc1ccccc1)NC(=O)Nc1cc(C(F)(F)F)cc(C(F)(F)F)c1 | -69.6% [100 µM] (active)
13 | CN1CCN(C(=S)SCCCCOc2cc(=O)oc3ccccc23)CC1 | 56.3%
14 | N#CC(C#N)=Cc1c(-c2ccccc2)[nH]c2ccccc12 | 32%
15 | Nc1ccc(-c2nc3ccc4[nH]ncc4c3c3c2CCCC3)cc1F | 7.24% (active)
16 | O=C1COc2ccccc2C(=O)N1CCCCN1CCCCC1 | 76.3%
17 | NC(=NCCCOc1ccc(Cl)cc1)Nc1ccc(Cl)cc1 | -14.9% (active)
18 | Clc1cc(Cl)c(Cl)nn1 | 102%
19 | CC(=O)c1ccc2c(c1)c1ccccc1n2C | 79.5%
20 | CCCCCCCO | 96.4%

Row | SMILES | growth
21 | C=CC[Se]C(=O)Cc1c(C)n(C(=O)c2ccc(Cl)cc2)c2ccc(OC)cc12 | -37.5% (active)
22 | COc1ccc2nc3cc(Cl)ccc3c(NCCCCCN3CCCCC3)c2c1 | -53.3% (active)
23 | CN1CCN(CCCCCN=c2cc3c(=O)n(CCCCCN4CCN(C)CC4)c(=O)c4c(NCCCCCN5CCN(C)CC5)cc5c(O)n(CCCCCN6CCN(C)CC6)c(=O)c2c5c4-3)CC1 | -50.8% (active)
24 | O=c1nc2c(-c3nc4ccccc4s3)n[nH]n2c2sc3c(c12)CCCC3 | 120%
25 | Cc1ccc(-c2cnc3sc(C(=O)NCCc4ccccc4)c(C)n23)cc1 | 93.1%
26 | CN1CCN(CCOc2ccc(-c3cnc4c(-c5ccccc5F)cnn4c3)cc2)CC1 | 45.6%
27 | COc1ccc(/C=N/NC(=O)c2[nH]c3ccc(Br)cc3c2-c2ccccc2)o1 | 13%
28 | C=C1C(=O)O[C@H]2[C@H]1CC/C(COC(=O)c1ccc(Cl)nc1)=C\CC[C@@]1(C)O[C@@H]21 | -25.1% (active)
29 | O=c1[nH]c(=O)n(C2CC(O)C(CO)O2)cc1C(F)(F)F (stereo not given) | 62.7%
30 | O=[N+]([O-])c1cccc(-c2nc3sccn3c2-c2ccnc(NCCCNS(=O)(=O)c3ccc(Cl)cc3)n2)c1 | 13.1%
31 | Brc1ccc2[nH]cc(-c3nn4cc(-c5nccs5)nc4s3)c2c1 | 51.2%
32 | CN1CCN(Cc2ccc(NC(=O)c3nc4ccc5[nH]ncc5c4c4c3CCCC4)cc2C(F)(F)F)CC1 | -92.9% (active)
33 | Cc1nn(-c2ccc(F)cc2)c2ncnc(Oc3ccc(NC(=O)Nc4ccc(Cl)c(C(F)(F)F)c4)cc3)c12 | 97.8%
34 | CCC1C(=O)COC1=O (stereo not given) | 103%
35 | COC(=O)c1c2c(c(C)[n+]([O-])c1C)C(=O)C=C(NCc1ccccc1)C2=O | -68.9% (active)
36 | C#Cc1cccc(NC(=O)c2cccc(NC(=O)CCl)c2)c1 | -52.7% [8.25 µM] (active)
37 | c1ccc(CN=C(NCc2ccccc2)NCc2ccccc2)cc1 | -14.8% (active)
38 | CCNc1nc2cc(Nc3ccnc4cc(Cl)ccc34)ccc2o1 | 41.2%
39 | Cc1ccc2c(c1)Sc1c(ccc3ccccc13)N2 | 86.6%
40 | Cc1nccc2c3ccc(OCc4cn(-c5ccc(Br)cc5)nn4)cc3n(CC(C)C)c12 | 5.61% (active)
